This is an account of results in PubChem BioAssay AID1529 (NMMLSC, 2009).

About 4,200 (1.4%) of roughly 290,000 compounds were called active. This excerpt belongs to a sample that is enriched for actives. Unmarked numbers belong to inactive results.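 The calls were made as follows: active = binding response more than 3 SD above or below the average of its plate-row segment, actives on both sides; inconclusive = wells at one plate position flagged as instrument error; inactive = the rest.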

Mitogen-activated protein kinase kinase kinase 3 (Homo sapiens), sequence (Q99759 whole entry, looked up): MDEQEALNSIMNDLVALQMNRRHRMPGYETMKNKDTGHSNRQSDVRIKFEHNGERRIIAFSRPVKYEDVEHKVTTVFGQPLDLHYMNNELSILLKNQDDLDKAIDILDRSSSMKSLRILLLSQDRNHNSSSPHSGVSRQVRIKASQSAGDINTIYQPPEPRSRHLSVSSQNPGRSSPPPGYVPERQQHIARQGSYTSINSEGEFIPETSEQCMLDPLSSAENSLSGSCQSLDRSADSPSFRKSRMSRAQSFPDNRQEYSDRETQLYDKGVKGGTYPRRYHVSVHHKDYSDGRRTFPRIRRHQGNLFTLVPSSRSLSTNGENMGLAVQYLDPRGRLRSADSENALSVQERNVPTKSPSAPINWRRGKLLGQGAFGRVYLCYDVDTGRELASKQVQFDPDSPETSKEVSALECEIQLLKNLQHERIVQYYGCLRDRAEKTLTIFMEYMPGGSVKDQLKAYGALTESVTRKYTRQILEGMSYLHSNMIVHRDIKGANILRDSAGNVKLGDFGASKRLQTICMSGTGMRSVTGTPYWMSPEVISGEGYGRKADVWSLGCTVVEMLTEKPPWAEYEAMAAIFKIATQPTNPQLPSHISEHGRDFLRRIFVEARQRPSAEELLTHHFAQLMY

The assay addresses Mitogen-activated protein kinase kinase kinase 3 (Homo sapiens) (UniProt Q99759). The assay is described as follows: compounds raising or lowering MEK5 association with MEKK3 PB1 – biochemical, wildtype MEKK3, multiplex bead flow cytometry, Alexa488-MEK5, primary screen (AID 1529).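 Also: Alexa488 bead fluorescence after subtracting the streptavidin-only scavenger bead signal.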 Particulars: bead-based flow cytometry, Alexa488-MEK5 binding to MEKK3; at 10 µM; actives lie on both sides; 0 = blocked by unlabeled MEK5, 100 = vehicle.
In the case of `COc1ccccc1CN1CC(C(=O)NCCc2cn[nH]c2)CCC1=O` (stereo unspecified), the binding response (% of control) is 104%. In the case of `Fc1ccccc1/C=N/Nc1cc(N2CCCCC2)ncn1` it was 105%; in that of `Cc1ccccc1-c1ccc(Nc2ccc(C(=O)N3CCOCC3)cc2)nn1`, 79% [inhibitor] (active); in that of `COc1ccc(OCCCCN2CCC(C)CC2)cc1`, 108%. In the case of `O=C(CCCO)N/N=C/c1cc(Br)ccc1O` it was 129% (active). As for `C/C(=N\NC(=O)c1ccccc1F)c1ccccn1`, the binding response (% of control) was 106%. The same measure for `CCCCN1C(=O)/C(=C(/C#N)C(N)=O)c2ccccc21`: 146% (active); for `O=C(c1cccs1)N(Cc1cc2ccccc2[nH]c1=O)CC1CCCO1` (stereo unspecified): 99%; for `CCOC(=O)C1Nc2ccc(C(F)(F)F)cc2C2C=CCC12` (stereo unspecified): 99%. For `COc1cc(S(=O)(=O)Nc2ncn[nH]2)ccc1Cl`, the binding response (% of control) was 102%. In the case of `C/C(=N\NC(=O)CNC(=O)C(c1ccccc1)c1ccccc1)c1ccc(C)cc1` it was 130% (active). As for `Cc1cnc(NC(=O)Cn2cnc3c2c(=O)n(C)c(=O)n3C)s1`, the binding response (% of control) is 136% (active).

For the molecule `COC(=O)c1nc2n(n1)C(c1ccc([N+](=O)[O-])cc1)C(C(=O)Nc1ccc(Cl)cc1)=C(C)N2` (stereo unspecified), the binding response (% of control) is 139% (active). The same measure for `C=C(C)C1CC=C(C)/C(=N/NC(=O)CCCNc2cccc(C)c2)C1` (stereo unspecified): 97%. `Cn1c(=O)c2c(nc(N/N=C/c3cccs3)n2Cc2ccc(Br)cc2)n(C)c1=O`: the binding response (% of control) was 131% (active). In the case of `O=C(Nc1cccc(F)c1)NC1CCCc2ccccc21` (stereo unspecified), the binding response (% of control) was 99%. The same measure for `O=c1c2ccccc2ncn1CCCCOc1ccccc1F`: 103%. In the case of `COc1ccccc1C(=O)N/C(=C/c1ccco1)C(=O)Nc1ccc(C(=O)O)cc1`, the binding response (% of control) is 102%. Consider `Cc1cccc(CSc2nc3c(c(=O)n2C)SCC3)c1`, for which the binding response (% of control) was 100%. The same measure for `CC/S(CC1CC1(Cl)Cl)=N\S(=O)(=O)c1ccc(C)cc1` (stereo unspecified): 96%. As for `CCOC(=O)N1CCN(C(=O)c2n[nH]c(=O)c3ccccc23)CC1`, the binding response (% of control) was 100%.

Turning to `CCCn1c(C)cc(/C=C(\C#N)C(=O)OCC(=O)Nc2cc(OC)c(OC)c(OC)c2)c1C`, the binding response (% of control) is 101%.

Consider `O=[N+]([O-])c1ccccc1/C=C/CN1CCC(O)CC1`, for which the binding response (% of control) was 105%.

As to `CCc1ccc(NC(=O)Cn2nnc(C(=O)NCc3ccc(OC)cc3)c2N)cc1`, the binding response (% of control) is 101%. The same measure for `COc1ccc2nc(Nc3nc(-c4ccncc4)cs3)sc2c1`: 104%. In the case of `O=C(CCn1nnc2ccccc2c1=O)N[C@@H](Cc1c[nH]c2ccccc12)C(=O)O` it was 98%; in that of `COC(=O)CCc1sc(Nc2ccc(Br)cc2)nc1-c1ccc(OC)cc1`, 136% (active). In the case of `Cc1cc(OCC(=O)Nc2c(C)n(C)n(-c3ccccc3)c2=O)ccc1[N+](=O)[O-]` it was 96%. Take `COc1ccc(/C=C2\SC(=S)N(CCCC(=O)NC3CCCC3)C2=O)cc1OC`: the binding response (% of control) is 96%. In the case of `O=C(COC(=O)c1ccccc1)Nc1cccc(S(=O)(=O)N2CCOCC2)c1` it was 104%. In the case of `CCOC(=O)/C=c1\s/c(=C\c2ccc(C#N)cc2)c(=O)n1CC(=O)Nc1cccc(C)c1C` it was 102%; in that of `CCOc1ccc(N(CC(=O)Nc2ccccc2F)S(=O)(=O)c2c(C)[nH]c(=O)[nH]c2=O)cc1`, 101%. The same measure for `O=C(O)CCCC(=O)Nc1ccc(Oc2cccc(C(F)(F)F)c2)nc1`: 131% (active); for `CN(C)CCOCCOc1ccc(Cl)c2ccccc12`: 78%. As for `Cc1c(Cl)cccc1NC(=O)[C@@]1(CC(=O)O)CC(/C=C/c2ccccc2)=NO1`, the binding response (% of control) was 96%.

As for `CCC(=O)Nc1nnc(S(=O)(=O)N2CCCc3ccccc32)s1`, the binding response (% of control) is 98%. `CCc1ccc(C(=O)COC(=O)c2ccco2)cc1`: the binding response (% of control) was 103%. In the case of `COC(=O)c1sc(C(F)(F)F)c(-c2ccccc2)c1S(=O)(=O)N(C)C` it was 106%. With `CCOC(=O)c1sc2nc(C)nc(Nc3ccc(OC)c(OC)c3)c2c1C`, the binding response (% of control) was 101%. The same measure for `CC1(C)CC[C@]2(C(=O)O)CC[C@]3(C)C(=CCC4[C@@]5(C)CC[C@H](O)C(C)(C)C5[C@H](O)C[C@]43C)[C@@H]2C1` (stereo partly specified): 101%; for `O=C(NNc1c2ccccc2nc2ccccc12)c1cc2ccccc2cc1O`: 69% [inhibitor] (active). In the case of `CN(C)C(=O)CCC(=O)N1CCCCC1C(=O)Nc1ccc(Oc2ccccc2F)cc1` (stereo unspecified) it was 105%. `O=C(NCCCN1CCCCC1)C1CCCN(c2ncnc3c2nc2n3CCCCC2)C1` (stereo unspecified): the binding response (% of control) was 94%. In the case of `Cc1cc(C)cc(NC(=S)NCCCN2CCOCC2)c1` it was 117%; in that of `CC(=O)C(C)n1cnc2scc(-c3ccc(C)cc3)c2c1=O` (stereo unspecified), 98%; in that of `CC(C)CC(=O)NC(=S)NCc1ccccc1`, 141% (active).
